# PubChem BioAssay AID1159580 (chemical genetic matrix, 2015)
# Hit rate of the full screen: of about 5,500 compounds, about 2,000 (36%) were called active. Inconclusive results (about 18%) are left out. Some of the results follow. A number with no mark means an inactive call. Rule as the data show it: active = normalized growth mostly below about 0.91 (no sharp cut-off); inconclusive = no clear call, values can overlap the other calls; inactive = mostly above about 0.92.
# Test: chemical genetic growth profiling, strain panel (AID 1159580);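 also: tested at 20 µM; growth read once vehicle control cultures reached saturation at 30 °C; 1 = growth at the plate median or of vehicle wells; lower values mean less growth of the strain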
# Conditions: S. cerevisiae deletion strains, growth OD
compound,measurement,setting,value
COc1ccc(-c2coc3c(O)c(OC)ccc3c2=O)cc1,normalized growth,"locus YKL009W, strain mrt4, hits give low values",0.865 (active)
same,normalized growth,"locus YKL068W, hits give low values",0.94 (active)
same,normalized growth,"locus YKL085W, strain MDH1 (second series), hits give low values",0.935
same,normalized growth,"locus YKL085W, strain MDH1, hits give low values",0.935
same,normalized growth,"locus YKL160W, strain elf1, hits give low values",0.869 (active)
same,normalized growth,"locus YKL190W, strain CNB1, hits give low values",0.932
same,normalized growth,"locus YKR001C, strain vps1, hits give low values",0.82 (active)
same,normalized growth,"locus YKR026C, strain gcn3, hits give low values",0.967
same,normalized growth,"locus YKR091W, strain srl3, hits give low values",0.961
same,normalized growth,"locus YLL001W, strain dnm1, hits give low values",0.914
same,normalized growth,"locus YLL026W, hits give low values",0.966
same,normalized growth,"locus YLL041C, strain sdh2, hits give low values",0.956
same,normalized growth,"locus YLR027C, strain aat2, hits give low values",0.964
same,normalized growth,"locus YLR039C, strain RIC1, hits give low values",0.491 (active)
same,normalized growth,"locus YLR058C, strain SHM2, hits give low values",0.9
same,normalized growth,"locus YLR102C, strain apc9, hits give low values",0.941
same,normalized growth,"locus YLR113W, strain HOG1, hits give low values",0.994
same,normalized growth,"locus YLR221C, strain rsa3, hits give low values",0.957
same,normalized growth,"locus YLR258W, strain gsy2, hits give low values",0.925
same,normalized growth,"locus YLR262C, strain YPT6 (second series), hits give low values",0.736 (active)
same,normalized growth,"locus YLR268W, strain sec22, hits give low values",0.766 (active)
same,normalized growth,"locus YLR320W, strain mms22, hits give low values",0.827 (active)
same,normalized growth,"locus YLR330W, strain CHS5, hits give low values",0.838 (active)
same,normalized growth,"locus YLR342W, strain FKS1 (second series), hits give low values",0.843
same,normalized growth,"locus YLR342W, strain FKS1, hits give low values",0.963
same,normalized growth,"locus YLR357W, strain rsc2, hits give low values",0.899
same,normalized growth,"locus YLR370C, strain arc18, hits give low values",0.974
same,normalized growth,"locus YLR371W, strain rom2, hits give low values",0.922
same,normalized growth,"locus YLR384C, strain iki3, hits give low values",0.989
same,normalized growth,"locus YLR418C, strain cdc73, hits give low values",0.722 (active)
same,normalized growth,"locus YML016C, strain PPZ1, hits give low values",0.925
same,normalized growth,"locus YML032C, strain rad52, hits give low values",0.862 (active)
same,normalized growth,"locus YML120C, strain ndi1, hits give low values",0.893 (active)
same,normalized growth,"locus YML124C, strain tub3, hits give low values",0.937
same,normalized growth,"locus YMR058W, strain fet3, hits give low values",0.952
same,normalized growth,"locus YMR078C, strain ctf18, hits give low values",0.864 (active)
same,normalized growth,"locus YMR125W, strain sto1, hits give low values",0.964
same,normalized growth,"locus YMR129W, hits give low values",0.969
same,normalized growth,"locus YMR205C, strain PFK2, hits give low values",0.824 (active)
same,normalized growth,"locus YMR223W, strain ubp8, hits give low values",0.881 (active)
same,normalized growth,"locus YMR231W, strain pep5, hits give low values",0.987
same,normalized growth,"locus YMR307W, strain GAS1, hits give low values",0.58 (active)
